PI4K2A block: blocks human PI4K2A kinase activity | hit rate 0.13% among 420,000 | activity change, negative = inhibition, % at 76.9 µM | Q9BTU6 | purified PI4K2A, ADP-Glo luminescence, 1 h; stronger effect = lower value; in the data active = activity change below about -50%; inconclusive = mostly about -30% to -49%
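Compounds are screened against recombinant PI4K2A using PI as substrate and ATP, the latter dispensed at 300 microM. Reactions run one hour at ambient temperature before ADP-Glo detection; full inhibition defined by wells lacking enzyme.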
Tb PFK block: T. brucei PFK enzyme inhibition; O15648; T. brucei PFK, ADP-Glo luminescence; Potency, µM (highest dose often 57.5 µM), actives largely listed as inhibitors; hit rate 0.17% among 330,000; AID 485367; also: nearly all actives have a fitted effect of over 60% in size
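ADP-Glo luminescence quantified ADP after 45 min at room temperature, with 1.25 nM T. brucei PFK, 0.1 mM ATP and 0.5 mM fructose-6-phosphate in pH 8.0 TEA buffer. qHTS titrations up to 57 µM; curves classified by quality.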
Tb PGK inh: T. brucei PGK inhibition. P07378. PGK/GAPDH coupled, Kinase-Glo luminescence, 60 min. Potency, µM (titrated, usually from 57.5 µM), most hits filed as inhibitors. hit rate 0.043% among 380,000. AID 602233; also: nearly all actives have a fitted effect of over 60% in size
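Luminescent ATP detection (Kinase-Glo Plus) follows a 60-minute room-temperature incubation, with wells lacking PGK as controls. Buffer: 100 mM TEA (pH 7.6), 5 mM MgCl2, 0.01% Tween-20. Coupling enzyme GAPDH (100 nM final) supplies unstable 1,3-BPG in-well.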
PI5P4K alpha inh: PI5P4K alpha (human) kinase inhibition; PI5P4Kalpha enzyme, ADP-Glo luminescence, 60 min; stronger effect = lower value; max response, %; hit rate 1.2% among 330,000; active = max response of -50% or lower; inconclusive = between -30% and -50%; inactive = -30% or higher; also: value at the top dose of about 77 µM
Target sequence (P48426 whole entry, looked up): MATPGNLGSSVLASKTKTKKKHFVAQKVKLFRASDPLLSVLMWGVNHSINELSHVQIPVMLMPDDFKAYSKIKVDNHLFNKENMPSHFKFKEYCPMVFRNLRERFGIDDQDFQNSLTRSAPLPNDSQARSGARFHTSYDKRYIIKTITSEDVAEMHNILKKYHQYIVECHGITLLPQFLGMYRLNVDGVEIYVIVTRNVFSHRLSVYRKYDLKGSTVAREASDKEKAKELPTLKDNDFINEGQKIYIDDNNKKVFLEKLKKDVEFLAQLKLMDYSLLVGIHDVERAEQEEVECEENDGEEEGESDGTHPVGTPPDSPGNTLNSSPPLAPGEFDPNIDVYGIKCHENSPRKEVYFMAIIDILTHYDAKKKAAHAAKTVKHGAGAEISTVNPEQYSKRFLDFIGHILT
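ADP-Glo luminescence end-point read after a 60 min room-temperature kinase reaction of PI5P4Kalpha plus substrate, initiated with ATP at 5 microM final. Buffer: 0.038 M HEPES pH 7.4, EGTA, 0.1% CHAPS, 5% DMSO.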
Pin1 inhibitor: human Pin1 inhibition; Potency, µM (top dose mostly 115 µM), most hits filed as inhibitors; Q13526; hit rate 0.009% among 390,000; Pin1 FP peptide displacement, HiFluor488, 10 min; active = well fitted inhibition curve with a large enough effect in the polarisation, with a control signal flat, not every such curve was filed as active; inconclusive = small, poorly fitted or top-dose-only effect, or effect the other way, or a change in a side signal; inactive = no such curve, though single readings can be large or run the other way; the % refers to the polarisation
Of the large screens only hits and unclear results are named; the others gave an inactive call; ! = not active in a repeat. This excerpt belongs to a sample that is enriched for hits. Unless noted, calls follow the shape of the dose curve; as a rule, active = well fitted curve in the direction sought with a large enough effect; inconclusive = small, poorly fitted or top-dose-only effect, or another doubt; inactive = no such curve, though single readings can be large; an effect the other way counts as inactive or inconclusive.

O=C(O)c1ccc(NCCc2ccc(Cl)cc2)c([N+](=O)[O-])c1	PI5P4K alpha inh -56.2
O=C(COC(=O)c1cc(NS(=O)(=O)c2cccs2)ccc1O)Nc1ccc(F)c(F)c1F	none
CCOc1ccc(C(=O)Nc2cc(C)ccn2)cc1	PI4K2A block -72, Tb PGK inh inconclusive, PI5P4K alpha inh inconclusive
Cc1ccc(C(=O)Nc2cc(Cl)ccc2-n2cncn2)o1	Pin1 inhibitor inconclusive
COc1cc(C)c2c(c1C=O)Oc1c(c(C)c(O)c3c1C(O)OC3=O)OC2=O (stereo unspecified)	PI4K2A block inconclusive, Tb PGK inh inconclusive, PI5P4K alpha inh -64, Pin1 inhibitor inconclusive
O=C(CCC1CCCCC1)Nc1ccc(S(=O)(=O)Nc2nccs2)cc1	none (no result: PI5P4K alpha inh)
O=C1NC(=Nc2ccccc2Cl)S/C1=C\c1cccc([N+](=O)[O-])c1	Pin1 inhibitor inconclusive
O=C(NC1CCCCC1)C(c1ccccc1F)n1c(=O)c(-c2ccco2)nc2ccccc21 (stereo unspecified)	PI5P4K alpha inh -68.5 (no result: Tb PFK block, Tb PGK inh, Pin1 inhibitor)
Cc1cc(C)c(NC(=O)CN2CCC(NC(=O)NC3CCCCC3)CC2)c(C)c1	none (no result: PI4K2A block, Tb PGK inh, PI5P4K alpha inh, Pin1 inhibitor)
Cc1cc(C)nc(SCC(=O)NNS(=O)(=O)c2ccc(C#N)cc2)n1	PI5P4K alpha inh inconclusive
CN(Cc1nccn1C)C(=O)CC1C(=O)NCCN1Cc1cccc(Oc2ccccc2)c1 (stereo unspecified)	none
COc1cc(C2C3=C(Nc4nc(N)[nH]c(=O)c42)c2ccccc2C3=O)ccc1O (stereo unspecified)	PI5P4K alpha inh -71.1, Pin1 inhibitor inconclusive
Clc1ccc2c(N/N=C/c3cccnc3)ccnc2c1	Pin1 inhibitor inconclusive
COc1ccc(-c2cccc(NC(=O)c3ccco3)c2)nn1	none
CCC(=O)Oc1ccc2c(c1)O/C(=C\c1ccco1)C2=O	PI5P4K alpha inh -65, Pin1 inhibitor inconclusive
CC(C)(C)NC(=O)C(c1ccc(C(F)(F)F)cc1)n1c(=O)c(-c2ccco2)nc2ccccc21 (stereo unspecified)	PI5P4K alpha inh -64 (no result: Tb PFK block, Tb PGK inh, Pin1 inhibitor)
COc1cccc(OCC(O)CN2CCOCC2)c1 (stereo unspecified)	none
CCc1ccccc1NC(=O)c1ccc(Cn2cc([N+](=O)[O-])cn2)cc1	none
O=[N+]([O-])c1cccc(/C=N\N=C2c3ccccc3-c3ccccc32)c1O	PI5P4K alpha inh -54
COC(=O)c1sc(-c2ccccc2)cc1NC(=O)Nc1ccc(Cl)cc1	none (no result: Tb PFK block, PI5P4K alpha inh)
CCOC(=O)C1=C(O)/C(=C/c2ccc(-c3ccccc3C(=O)O)o2)SC1=Nc1ccc(C)cc1	PI5P4K alpha inh -99
COc1cc(NC(=O)C2CC(=O)N(Cc3ccco3)C2)c(OC)cc1Cl (stereo unspecified)	none
CN=c1nc(-c2ccccc2)n(-c2ccccc2)s1	PI5P4K alpha inh -86
COc1ccc(-c2ccc(NC(=O)c3ccco3)cc2)nn1	PI4K2A block -53, Tb PGK inh inconclusive
COc1ccccc1N1CCN(CCN(C(=O)C2CCCCC2)c2ccccn2)CC1	PI4K2A block -65!
CCCCn1c(=O)[nH]c2nc3cc(N)ccc3nc2c1=O	PI5P4K alpha inh -66 (no result: Pin1 inhibitor)
COc1cc(C2CC(=O)N3CN(c4ccccc4C)CSC3=C2C#N)cc(OC)c1OC (stereo unspecified)	none (no result: PI4K2A block, Tb PGK inh, PI5P4K alpha inh, Pin1 inhibitor)
COc1cc(/C=N/n2c(=S)[nH]nc(C)c2=O)cc([N+](=O)[O-])c1O	PI5P4K alpha inh -57, Pin1 inhibitor inconclusive
Cc1cc(=O)[nH]c2nnc(SCC(=O)Nc3cc(C(F)(F)F)ccc3Cl)n12	PI4K2A block -58 (no result: Tb PFK block, PI5P4K alpha inh)
COc1cc(C2C(C#N)=C(N)Oc3n[nH]c(-c4cccnc4)c32)cc(Br)c1O (stereo unspecified)	PI5P4K alpha inh -63
CCc1n[nH]c(=S)n1/N=C/c1cccc2ccccc12	none
Cc1ccc(Nc2nnc(SCC(O)=C(C#N)c3nc4ccccc4[nH]3)s2)c(C)c1	PI5P4K alpha inh inconclusive, Pin1 inhibitor inconclusive (no result: Tb PFK block)
Cc1cc(-c2[nH]nc3c2C(c2ccsc2)C(C#N)=C(N)O3)c(C)s1 (stereo unspecified)	PI5P4K alpha inh -52
COc1cccc(C2CC(=O)N3CN(c4ccccc4F)CSC3=C2C#N)c1 (stereo unspecified)	PI5P4K alpha inh -74
C[C@@H](C(=O)Nc1nc(-c2ccccn2)cs1)N1C(=O)C2CCCCC2C1=O (stereo partly specified)	PI5P4K alpha inh -56, Pin1 inhibitor inconclusive
Cc1noc(C)c1C(=O)OCC(=O)Nc1cc(S(=O)(=O)N2CCOCC2)ccc1Cl	none (no result: PI4K2A block, Tb PGK inh, PI5P4K alpha inh, Pin1 inhibitor)
Cc1cnc(C(=O)OCC(=O)Nc2ccc(Cl)cn2)cn1	none
Cc1cccc(C)c1Nc1nnc(SC/C(O)=C(\C#N)c2nc3ccccc3[nH]2)s1	PI5P4K alpha inh -68
